# Reference: PubChem BioAssay
# “And” between values parts separate entries of the source, which are not always exact repeats. Identical values can stand only once. The source made the active and inactive calls. Unless noted, no stated cut-off is given here; in the data, active means inhibition above about 80%; inactive means the rest.
# What was measured:
# [1] = HDN33 neuroblastoma growth inhibition, cell-based, chromothripsis tumors, cisplatin or BGB combos (AID 1671450); settings: HDN33 neuroblastoma cells, stronger effect = higher value;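 further: cells exposed to compound for four days; 0% = vehicle DMSO and 100% = cell killing by high DMSO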
# [2] = ICB984 medulloblastoma cell growth inhibition, synergistic combos for chromothripsis tumors, cisplatin or BGB combos (AID 1671451; call rule not given here;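 further: cells exposed for 96 hours before readout; 0% = vehicle DMSO and 100% = killing by high DMSO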); settings: ICB984 medulloblastoma cells, drug combinations, stronger effect = higher value
# [3] = LFS_MB_1R medulloblastoma cell growth inhibition, synergistic combos for chromothripsis tumors, cisplatin or BGB combos (AID 1671452); settings: LFS_MB_1R medulloblastoma cells, stronger effect = higher value;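 further: cells exposed for 96 hours before readout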
# [4] = HTB85 osteosarcoma cell growth inhibition, synergistic combos for chromothripsis tumors, BGB or cisplatin IC20 combos (AID 1671453); settings: HTB85 osteosarcoma cells, drug combinations, stronger effect = higher value;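 further: cells exposed for 96 hours before readout; 0% = vehicle DMSO and 100% = high DMSO killing control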
# [5] = CRL2098 osteosarcoma cell growth inhibition, synergistic combos for chromothripsis tumors, BGB or cisplatin IC20 combos (AID 1671454); settings: CRL2098 osteosarcoma cells, drug combinations, stronger effect = higher value;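 further: cells exposed for 96 h before readout; 0% = vehicle DMSO and 100% = killing by high DMSO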
# [6] = HD-MB03 medulloblastoma cell growth inhibition, synergistic combos for chromothripsis tumors, BGB or cisplatin IC20 combos (AID 1671455; in the data active means inhibition above about 83%;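 further: 0% = vehicle DMSO and 100% = high DMSO as cytotoxic control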); settings: HD-MB03 medulloblastoma cells, stronger effect = higher value
# [7] = UWB1.289 ovarian carcinoma cell growth inhibition, synergistic combos for chromothripsis tumors, BGB or cisplatin combos (AID 1671456); settings: UWB1.289 ovarian carcinoma cells, stronger effect = higher value;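 further: cells exposed to compound for four days; 0% = vehicle DMSO and 100% = killing by high DMSO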
# [8] = LFS_MB_2R medulloblastoma cell growth inhibition, synergistic combos for chromothripsis tumors, cisplatin combos (AID 1671457); settings: LFS_MB_2R medulloblastoma cells, stronger effect = higher value;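 further: cells exposed to compound for four days before readout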
# [9] = MDA-MB-436 breast carcinoma cell growth inhibition, synergistic combos for chromothripsis tumors, BGB or cisplatin combos (AID 1671458; call rule not given here;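 further: cells exposed for 96 hours; 0% = vehicle DMSO and 100% = killing by high DMSO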); settings: MDA-MB-436 breast carcinoma growth inhibition, drug combinations, stronger effect = higher value
# [10] = UWB1.289_BRCA1 ovarian cancer growth, cell-based, BGB or cisplatin combinations (AID 1671459); settings: UWB1.289 BRCA1 ovarian carcinoma, drug combinations, stronger effect = higher value
# [11] = human astrocyte viability loss, single and combined drugs, cytotoxicity control for chromothriptic childhood tumor combination screen, cell-based, BGB or cisplatin IC20 combos (AID 1671460); settings: Human astrocytes, drug combinations, stronger effect = higher value;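 further: cells exposed to compounds for 96 hours before viability readout; 0% = vehicle and 100% = killing control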
# [12] = growth inhibition of BT084 medulloblastoma cells, cell-based, ICGC_MB145, cisplatin and BGB IC40 combos (AID 1671461); settings: drug combinations, stronger effect = higher value;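 further: cells exposed to drugs for 96 hours; 0% = vehicle DMSO and 100% = high DMSO full killing control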
# [13] = growth inhibition of RCMB18 medulloblastoma cells, cell-based, cisplatin and BGB IC40 combos (AID 1671462); settings: stronger effect = higher value;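 further: cells exposed to compound for four days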
# [14] = growth inhibition of CRL1545 osteosarcoma cells, cell-based, cisplatin and BGB IC20 combos (AID 1671464); settings: stronger effect = higher value;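 further: cells exposed to compound for 96 hours before readout; 0% = vehicle DMSO and 100% = high DMSO killing control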
# [15] = measured here: with cisplatin IC20 combination, at 0.5 µM
# [16] = measured here: combination with cisplatin, at 0.5 µM
# [17] = measured here: combination with cisplatin, at 5 µM
smiles,measurement,setting,value
NC(=O)c1ccc(I)c([N+](=O)[O-])c1,inhibition,[1]; [15],8.47% and -16.9%
same,inhibition,"[1]; single agent, at 5 µM",-4.01% and -42.6%
same,inhibition,"[2]; BGB IC20 combo, at 0.005 µM",6.79% and -19.8%
same,inhibition,"[2]; BGB IC40 combo, at 0.005 µM",-8.71% and -63.3%
same,inhibition,"[2]; BGB IC40 combo, at 0.05 µM",6.96% and -25.8%
same,inhibition,[2]; at 0.5 µM,-18.4% (inactive) and -40.8% (inactive)
same,inhibition,"[2]; cisplatin combo, at 0.05 µM",4.36% and -30.8%
same,inhibition,"[2]; cisplatin combo, at 0.5 µM",-11.9% and -53.2%
same,inhibition,"[2]; cisplatin combo, at 5 µM",-10.4% and -25.8%
same,inhibition,"[2]; measured here: 5 uM single agent, at 5 µM",-7.67% and -25%
same,inhibition,[3]; at 0.5 µM,-3.89% (inactive) and -33.7% (inactive)
same,inhibition,"[3]; measured here: combination with BGB IC40, at 0.05 µM",-3.85% and -20%
same,inhibition,[3]; [16],-8.55% and -54.4%
same,inhibition,[3]; [17],14.7% and -8.48%
same,inhibition,[4]; at 0.5 µM,9.09% (inactive) and -11.2% (inactive)
same,inhibition,"[4]; measured here: with BGB IC20, at 0.5 µM",18.2% and -8.85%
same,inhibition,"[4]; measured here: with BGB IC20, at 5 µM",-13% and -0.795%
same,inhibition,"[4]; measured here: with cisplatin IC20, at 0.5 µM",-4.67% and -22.1%
same,inhibition,"[4]; measured here: with cisplatin IC20, at 5 µM",-22.8% and -21.8%
same,inhibition,"[4]; single agent, at 5 µM",-0.511% and -17.6%
same,inhibition,[5]; at 0.5 µM,-9.77% (inactive) and -68.7% (inactive)
same,inhibition,"[5]; measured here: combination with BGB at IC20, at 0.5 µM",4.55% and -23.6%
same,inhibition,"[5]; measured here: combination with cisplatin at IC20, at 0.5 µM",-0.612% and -98.1%
same,inhibition,[6]; at 0.5 µM,2.12% (inactive) and -9.81% (inactive)
same,inhibition,"[6]; measured here: combo with BGB at IC20, at 0.5 µM",8.1% and -18.5%
same,inhibition,"[6]; measured here: combo with cisplatin at IC20, at 0.5 µM",1.77% and -5.96%
same,inhibition,[7]; at 0.5 µM,4.39% (inactive) and -12.6% (inactive)
same,inhibition,"[7]; measured here: inhibition with BGB combination, at 0.05 µM",-4.87% and -28.1%
same,inhibition,"[7]; measured here: inhibition with cisplatin combination, at 0.05 µM",4.41% and -26.6%
same,inhibition,[8]; at 0.5 µM,-3.62% (inactive) and -27.7% (inactive)
same,inhibition,[8]; [16],4.37% and -27.4%
same,inhibition,[8]; [17],-55.7% and -23.8%
same,inhibition,[9]; at 0.5 µM,-14.6% (inactive) and -27.1% (inactive)
same,inhibition,"[9]; measured here: BGB combination, at 0.5 µM",-12.7% and -19.7%
same,inhibition,"[9]; measured here: BGB combination, at 5 µM",6.5% and -14.3%
same,inhibition,"[9]; measured here: cisplatin combination, at 0.5 µM",-24.5% and -37.3%
same,inhibition,"[9]; measured here: cisplatin combination, at 5 µM",-16.7% and -24%
same,inhibition,"[10]; BGB combination, concentration series, at 5 µM",8.62% and -14.6%
same,inhibition,[10]; at 0.5 µM,3.67% (inactive) and -21.5% (inactive)
same,inhibition,"[10]; cisplatin combination, concentration series, at 5 µM",11.7% and -8.59%
same,inhibition,[11]; at 0.5 µM,13.4% (inactive) and -16.5% (inactive)
same,inhibition,"[11]; measured here: combo with BGB IC20, at 0.5 µM",12.4% and -9.72%
same,inhibition,"[11]; measured here: combo with cisplatin IC20, at 0.5 µM",18.2% and -4.93%
same,inhibition,[12]; at 0.5 µM,-19.3% (inactive) and -16.2% (inactive)
same,inhibition,"[12]; cisplatin combination, at 0.5 µM",8.84% and -1.53%
same,inhibition,"[12]; cisplatin combination, at 5 µM",4.99% and 0.215%
same,inhibition,"[12]; measured here: BGB IC40 combination 0.05 uM, at 0.05 µM",25.4% and -22.5%
same,inhibition,"[12]; single agent, at 5 µM",-9.27% and -35.4%
same,inhibition,[13]; at 0.5 µM,2.19% (inactive) and -9.96% (inactive)
same,inhibition,"[13]; cisplatin combo, at 5 µM",15.5% and 33.9%
same,inhibition,"[13]; measured here: BGB IC40 combination, at 0.05 µM",-12.1% and -17.3%
same,inhibition,[13]; [16],21.4% and 23.8%
same,inhibition,"[13]; single agent, at 5 µM",-9.55% and -39.2%
same,inhibition,[14]; at 0.5 µM,3.31% (inactive) and -13.9% (inactive)
same,inhibition,"[14]; measured here: with BGB IC20 combination, at 0.5 µM",-14.5% and -22.9%
same,inhibition,[14]; [15],10.2% and -9.34%
same,inhibition,"[14]; single agent, at 0.05 µM",-40.1% and -19.9%
same,inhibition,"[14]; single agent, at 5 µM",-12.7% and -3.93%
